Screening results from PubChem BioAssay.
HCMV antiviral: inhibitors of human cytomegalovirus | HFF cells, HCMV-luciferase reporter, 72 h; active compounds read low | activity change, negative = inhibition, % at 57.5 µM | actives 4.5% (n = 410,000) | AID 1259415; in the data active = activity change below about -60%; inconclusive = no clear call, values can overlap the other calls; inactive = above about -39%
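Compounds were evaluated in HFFs infected with an HCMV luciferase reporter virus (MOI 1 PFU/cell). Luciferase in lysates collected 72 h post infection served as the replication measure.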
Sm TGR block: inhibitors of Schistosoma mansoni thioredoxin glutathione reductase. Q962Y6. AID 485364. purified TGR, DTNB reduction, TNB absorbance 405 nm. actives 3% (n = 360,000). Potency, µM (titrated, usually from 114 µM), for the others: at the highest dose activity change, negative = inhibition, actives largely listed as inhibitors; also: potency is read from the fitted curve at half-maximal effect; nearly all actives have a fitted effect of over 60% in size
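Kinetic colorimetric format: TGR-catalysed, NADPH-driven DTNB reduction monitored via TNB absorbance. Enzyme dispensed at 20 nM; compound exposure 15 min at room temperature before reaction start.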
Tb PYK inh: T. brucei pyruvate kinase inhibition; AID 624173; Potency, µM (top dose mostly 76.8 µM), for inactives: at the top dose activity, negative = inhibition, hits mostly inhibitors; TbPYK enzyme, Kinase-Glo Plus ATP luminescence, 45 min; actives 0.12% (n = 410,000); also: potency is read from the fitted curve at half-maximal effect; nearly all actives have a fitted effect of over 50% in size
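In this concentration-response screen, enzyme-free wells defined baseline while DMSO plates tracked drift. Each reaction combined TbPYK, substrate, compound and 130 uM ADP for 45 min at room temperature. Kinase-Glo Plus luminescence gave the signal.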
FMDV inh: foot and mouth disease virus antiviral activity. FMDV antiviral cell-based qHTS. Potency, µM (series often up to 57.9 µM), for the others: top-dose activity change, negative = inhibition, usual class: inhibitors. actives 1.2% (n = 410,000). AID 1159524; calls by dose curve; tested in HEK293T cells; also: read-out not given here; potency is read from the fitted curve at half-maximal effect; nearly all actives have a fitted effect of over 45% in size
FBPA Giardia inh: inhibitors of Giardia lamblia fructose-1,6-bisphosphate aldolase; purified Giardia FBPA; Potency, µM (series often up to 59.6 µM), inactives show top-dose activity, negative = inhibition, actives largely listed as inhibitors; actives 0.71% (n = 290,000); AID 2451; also: potency is read from the fitted curve at half-maximal effect; nearly all actives have a fitted effect of over 55% in size
Target sequence (A8B2U2 whole entry, looked up): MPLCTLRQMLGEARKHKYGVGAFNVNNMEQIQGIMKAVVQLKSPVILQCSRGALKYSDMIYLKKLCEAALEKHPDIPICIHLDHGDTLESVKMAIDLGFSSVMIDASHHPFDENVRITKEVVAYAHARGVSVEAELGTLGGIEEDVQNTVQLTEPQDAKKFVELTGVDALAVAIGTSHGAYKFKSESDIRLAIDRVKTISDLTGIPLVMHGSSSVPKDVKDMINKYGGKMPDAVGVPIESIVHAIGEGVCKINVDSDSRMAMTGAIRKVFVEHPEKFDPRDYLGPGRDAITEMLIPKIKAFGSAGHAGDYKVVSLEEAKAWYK
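Giardia FBPA (40 nM reagent) was preincubated 10 min at RT with compound (up to 57.5 uM final), then substrate plus GAPDH/TPI/NAD/arsenate coupling system with diaphorase/resazurin was added; resorufin fluorescence (525/598 nm) was read after 20 min.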
RE007 growth inh: less growth of the S. pombe RE007 Vpr strain; S. pombe RE007 Vpr strain, BacTiter-Glo ATP luminescence, 24 h; Potency, µM (highest dose often 92.2 µM), inactives show at the top dose activity change, negative = less growth, usual class: inhibitors; actives 0.21% (n = 360,000); AID 651644; active = well fitted falling curve with a large enough effect; inconclusive = small, poorly fitted or top-dose-only effect; inactive = no such curve, though single readings can be large or run the other way; also: potency is read from the fitted curve at half-maximal effect; nearly all actives have a fitted effect of over 50% in size
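Fission yeast strain RE007, carrying one chromosomally integrated HIV-1 vpr copy, was seeded at OD 0.01 in PMG+AL medium with 23 nL pinned compound. After 24 h at 30 °C and 99% humidity, viability was read by BacTiter-Glo luminescence.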
Starred values were filed as active, the others as inactive; [ ] = another dose, or the depositor's remark. An excerpt weighted towards active compounds, which were near 7.7% of everything screened. Unless noted, calls follow the shape of the dose curve; as a rule, active = well fitted curve in the direction sought with a large enough effect; inconclusive = small, poorly fitted or top-dose-only effect, or another doubt; inactive = no such curve, though single readings can be large; an effect the other way counts as inactive or inconclusive. % is scaled to controls: 0 for no effect and ±100 for the full control effect.

Screening COC(=O)C1=C(C)NC(=O)NC1c1ccc([N+](=O)[O-])o1 (stereo unspecified) returned HCMV antiviral inconclusive, Sm TGR block inconclusive, Tb PYK inh 5%, FMDV inh -24% and FBPA Giardia inh -1%.
CCOC(=O)c1ccc(N2CCN(c3cc(Cl)ccc3C)CC2)c(NC(=O)Nc2cccc(OC)c2)c1 was read as HCMV antiviral 17, Sm TGR block 8%, Tb PYK inh 3% and FMDV inh -13%.
For O=[N+]([O-])c1ccc(Cl)c([N+](=O)[O-])c1 the results were HCMV antiviral -74*, Sm TGR block 2.2µM*, Tb PYK inh 1%, FMDV inh inconclusive and RE007 growth inh inconclusive.
Screening COc1ccccc1NC(=S)NC(=O)/C=C/c1ccco1 returned HCMV antiviral -17, Sm TGR block 18µM*, Tb PYK inh -10%, FMDV inh -4%, FBPA Giardia inh -14% and RE007 growth inh -17%.
O=C(CC1CC1)N1CC(=O)N2[C@H](CO)[C@@H](c3ccc(Br)cc3)[C@@H]2C1 was read as HCMV antiviral 5.
`Cc1cc(NC(=O)c2ccccc2)ncc1NC(=O)c1ccco1` gave HCMV antiviral 171, Sm TGR block 22µM*, Tb PYK inh inconclusive, FMDV inh 5%, FBPA Giardia inh inconclusive and RE007 growth inh inconclusive.
For Cc1cccc(C)c1NC(=O)C(Cl)=C(Cl)Cl the results were HCMV antiviral -89*, Tb PYK inh -3%, FMDV inh 1%, FBPA Giardia inh 4% and RE007 growth inh 22%.
Screening Cc1cc(=O)c(C(=O)N[C@@H](C(=O)N[C@@H]2C(=O)N3C(C(=O)O)=C(CSc4nnnn4C)CS[C@H]23)c2ccc(O)cc2)c[nH]1 returned Tb PYK inh -12%.
Screening O=C(CN1CCC(n2nnc3cc(F)ccc32)CC1)NCc1ccco1 returned HCMV antiviral -10, Sm TGR block 45µM*, Tb PYK inh -3%, FMDV inh 9%, FBPA Giardia inh inconclusive and RE007 growth inh 10%.
For CC(C)N(C(=O)[C@H]1C[C@H](CC(=O)NCCC2=CCCCC2)C(=O)N2CCc3c([nH]c4ccc(Cl)cc34)[C@]12C)C(C)C the results were HCMV antiviral -91*, Tb PYK inh -9%, FMDV inh inconclusive and RE007 growth inh -16%.
Screening Cc1ccc2nc3sc(C(=O)N4CCOCC4)c(N)c3cc2c1 returned HCMV antiviral -69*, Sm TGR block -1%, Tb PYK inh -7%, FMDV inh 10µM*, FBPA Giardia inh 7% and RE007 growth inh -6%.
CCN(CC)CCN(C(=O)CCS(=O)(=O)c1ccccc1)c1nc2cc(OC)c(OC)cc2s1 was read as HCMV antiviral 7, Sm TGR block 14µM*, Tb PYK inh 2%, FMDV inh -2%, FBPA Giardia inh inconclusive and RE007 growth inh 20%.
Screening COc1ccccc1NC(=O)/C=C\c1ccco1 returned HCMV antiviral 39, Sm TGR block 2.5µM*, Tb PYK inh -20%, FMDV inh 58%, FBPA Giardia inh 0% and RE007 growth inh -8%.
For O=C(CSc1nc2ccccc2n1CC(=O)N1CCOCC1)N1CCCC1 the results were HCMV antiviral 1, Sm TGR block 3%, Tb PYK inh 5%, FMDV inh -21%, FBPA Giardia inh 17% and RE007 growth inh 2%.
Screening Cc1nn(-c2ccccc2)c(C)c1NC(=O)COc1ccc2ccccc2c1 returned HCMV antiviral inconclusive, Sm TGR block 3%, Tb PYK inh 1%, FMDV inh inconclusive, FBPA Giardia inh -3% and RE007 growth inh 13%.
For COc1ccc(-n2cnc3ccccc32)cc1 the results were HCMV antiviral -74*, Sm TGR block -15%, Tb PYK inh -3%, FBPA Giardia inh -2% and RE007 growth inh -1%.
O=C(C1CCC(C(=O)N2CCc3ccccc32)CC1)N1CCc2ccccc21 (stereo unspecified) was read as HCMV antiviral -20, Sm TGR block -6%, Tb PYK inh -8%, FMDV inh -22%, FBPA Giardia inh 0% and RE007 growth inh -1%.
CNc1nc(-c2ccc3c(c2)CCN3C(=O)CC(C)(C)C)c(C)s1 was read as HCMV antiviral 17, Sm TGR block 8%, Tb PYK inh -14%, FMDV inh 33%, FBPA Giardia inh 7% and RE007 growth inh 5%.
CO[C@H]1COC(=O)C/C=C\[C@@H](C)COC(=O)[C@@H](OCc2ccccc2)/C=C\[C@@H]1C was read as FBPA Giardia inh 3%[12.9 µM].
O=C(Nc1c(C(=O)N2CCN(c3ccccc3F)CC2)oc2ccccc12)c1cccc(F)c1 was read as HCMV antiviral -16, Sm TGR block 14%, Tb PYK inh 0% and FMDV inh 13%.
For COc1ccc(N2CCN(c3nc(NC(C)(C)C)nc(N4CCCCC4)n3)CC2)cc1 the results were HCMV antiviral -33, Sm TGR block -7%, Tb PYK inh -16%, FMDV inh inconclusive, FBPA Giardia inh 20% and RE007 growth inh -10%.
CC(=O)Oc1ccc(N2C(=O)C3C4C=CC(C5CC45)C3C2=O)cc1[N+](=O)[O-] (stereo unspecified) was read as HCMV antiviral -16, Sm TGR block 10µM*, Tb PYK inh -13%, FMDV inh -22%, FBPA Giardia inh -4% and RE007 growth inh -1%.
For OC(CN(c1ccccc1)c1ccccc1)Cn1cnc2ccccc21 (stereo unspecified) the results were HCMV antiviral inconclusive, Sm TGR block 2%, Tb PYK inh -7%, FMDV inh 32µM*, FBPA Giardia inh -15% and RE007 growth inh -2%.
For COc1cccc(C(=O)n2nc(-c3cccnc3)nc2NCc2ccc(F)cc2)c1 the results were HCMV antiviral -5, Sm TGR block 5%, Tb PYK inh 2% and FMDV inh -3%.
CCOc1ccc(CCNC(=O)COC(=O)c2c(C)nn(-c3ccccc3)c2C)cc1OCC was read as HCMV antiviral -99*, Sm TGR block 5%, Tb PYK inh -3%, FMDV inh 6% and RE007 growth inh -1%.
Screening Cn1cc([N+](=O)[O-])c(C(=O)Nc2ccc(C3CCCCC3)cc2)n1 returned HCMV antiviral -100*, Sm TGR block 15%, Tb PYK inh -3%, FMDV inh 43%, FBPA Giardia inh 0% and RE007 growth inh -5%.
CCN(CC)CCOCCOC(=O)C(CC)(CC)c1ccccc1 (tested in a mixture with another compound) was read as Tb PYK inh -1%.
